Among the data in PubChem BioAssay (NCATS) are Potency values, retold here.

Results filed as inconclusive are left out. Active and inactive are the calls of the source. Calls come from the whole dose curve; as a rule, active = well fitted inhibition curve with a large enough effect; inconclusive = small, poorly fitted or top-dose-only effect; inactive = no such curve, though single readings can be large or run the other way.

Test [1] in a line: qHTS for Inhibitors of the Aldehyde Dehydrogenase Family (ALDH1A2, ALDH1A3, ALDH2, ALDH3A1) (AID 2061307; note: nearly all actives have a fitted effect of over 50% in size; for Potency: test system not described further here; potency is the fitted concentration of half-maximal effect). (In general: In qHTS, concentration-response curves come from the screen itself.)
The target in test [2] is Retinaldehyde dehydrogenase 3 (Homo sapiens) (UniProt P47895). Briefly: qHTS for Inhibitors of the Aldehyde Dehydrogenase Family (ALDH1A3) Confirmatory screens (AID 2061311). Note: nearly all actives have a fitted effect of over 60% in size. Note: potency is the fitted concentration of half-maximal effect.
Test [3] deals with Retinal dehydrogenase 2 (Homo sapiens) (UniProt O94788). Briefly: qHTS for Inhibitors of the Aldehyde Dehydrogenase Family (ALDH1A2) Confirmation screens (AID 2061314). Note: nearly all actives have a fitted effect of over 65% in size. Note: potency is the fitted concentration of half-maximal effect.
For test [4], the target named is Aldehyde dehydrogenase 1A1 (Homo sapiens) (UniProt P00352). Briefly: qHTS for Inhibitors of the Aldehyde Dehydrogenase Family (ALDH1A1) Confirmatory screens (AID 2061316). Note: nearly all actives have a fitted effect of over 65% in size. Note: potency is the fitted concentration of half-maximal effect.
For test [5], the target named is Retinaldehyde dehydrogenase 3 (Homo sapiens) (UniProt P47895). The test is described as follows: qHTS for Inhibitors of the Aldehyde Dehydrogenase Family (ALDH1A3) Primary screen (AID 2061315).

Regarding `COc1ccc(-c2nc(CCNC(=O)c3c(F)cccc3Cl)cs2)cc1`, the Potency result in test [1], in test [2], in test [3] and in test [4] was “inactive” each time.

`CCN(CC)CC(=O)c1c(C)n(C)c2ccc(OC)cc12`: the Potency entry in test [1], in test [2], in test [3] and in test [4] was “inactive” each time.

Regarding `CC(C)CCN(C)Cc1ccc(-c2ccccc2)cc1`, the Potency was 25.1 µM (active) in test [1] and 4.19 µM (active) in test [2]. Besides, the Potency entry in test [3] is “inactive”.

`CCOC(=O)c1[nH]c2c(c1C)C(=S)CC(c1ccco1)C2` (stereo not drawn): the Potency in test [1] was 8.96 µM (active); in test [2] it was 12.7 µM (active); in test [3] it was 12.7 µM (active); in test [4] it was 2.01 µM (active). Further, the Potency result in test [5] is “inactive”.

Consider `COc1ccc(C2=Nn3c(nnc3-c3ccccc3OC)SC2)cc1OC1CCCC1`, for which the Potency is 15.8 µM (active) in test [1], 22.4 µM (active) in test [2] and 6.34 µM (active) in test [3]. Moreover, the Potency entry in test [5] was “inactive”.

As for `COc1ccc(C2=NN(CC(=O)NCCc3ccc(OC)c(OC)c3)C(=O)CC2)cc1`, the Potency entry in test [1], in test [2] and in test [3] was “inactive” in each case.

For the molecule `CN1CCN(c2ccc(NC(=O)CN(C)Cc3c(O)ccc4ccccc34)cc2)CC1`, the Potency was 7.12 µM (active) in test [1], 22.5 µM (active) in test [2], 7.12 µM (active) in test [3] and 5.04 µM (active) in test [4]. The Potency entry in test [5] is “inactive”.

`Cc1ccc(CCN2C(=O)c3ccc(C(=O)O)cc3C2=O)cc1`: the Potency entry in test [1], in test [2], in test [3] and in test [5] was “inactive” in each case.

For the molecule `O=C1Nc2ccc(Cl)cc2/C1=C\c1cc(Cl)c(O)c(Cl)c1`, the Potency in test [1] is 10.1 µM (active); in test [3] it was 12.7 µM (active). The Potency entry in test [2] and in test [5] was “inactive” throughout.

Turning to `CC(=O)Nc1sc2c(c1-c1csc3ccccc13)CCNC2`, the Potency entry in test [1], in test [2] and in test [5] was “inactive” each time. Further, the Potency in test [3] is 15.9 µM (active).

On to `CCOC(=O)C1CCN(C(=O)C(C)(C)NC(=O)Nc2ccc(N(C)C)cc2)CC1`, for which the Potency entry in test [1] was “inactive”. The figures for the Potency in test [2] and in test [3] were 14.2 µM (active) and 12.7 µM (active), respectively.

`Cc1cccc(-c2ccccc2C=O)c1`: the Potency entry in test [1], in test [2], in test [3] and in test [4] was “inactive” throughout.

Consider `CC(=O)N1CCN(c2ccc(NCc3ccc4c(c3)OCO4)cc2)CC1`, for which the Potency was 8.96 µM (active) in test [1], 11.3 µM (active) in test [2] and 8.96 µM (active) in test [3].

As for `O=C1Cc2cc(S(=O)(=O)N3CCNCC3)ccc2N1`, the Potency entry in test [1], in test [2] and in test [5] was “inactive” in each case. Besides, the Potency in test [3] was 17.9 µM (active).

For `NC(=O)C1CCN(c2nc(-c3ccc4ccccc4c3)cs2)CC1`, in test [1], the Potency is 5.65 µM (active). Also, the Potency entry in test [2], in test [3] and in test [5] was “inactive” in each case.

`Cc1cc(C)nc(NC(=S)N2CCN(c3ccc4cn(C)nc4c3)CC2)c1`: the Potency result in test [1] and in test [5] was “inactive” throughout. For the same molecule, the Potency in test [2] was 15.9 µM (active); in test [3], 12.7 µM (active); in test [4], 7.12 µM (active).

As to `CCOC(=O)c1c(C)n(-c2ccc(OC)cc2)c2ccc(OC(=O)COc3ccccc3)cc12`, the Potency entry in test [1], in test [2], in test [3] and in test [4] was “inactive” each time.

For the molecule `Cc1ccc(-c2cc(C(=O)NCc3cccc(F)c3)nn3cnnc23)cc1`, the Potency in test [1] and in test [2] was 8.91 µM (active) throughout. In test [3], the Potency entry is “inactive”.

Consider `COc1cc(NS(=O)(=O)c2cccc([N+](=O)[O-])c2)c2ncccc2c1`, for which the results for the Potency in test [1], in test [2] and in test [3] were 11.3 µM (active), 5.65 µM (active) and 3.18 µM (active), respectively.
